# From the supplement of paper PMC12669032
# Unmarked numbers belong to inactive results.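 How the source made its calls: active = AUC reduced over 20% with Padj below 0.05 in at least 2 of 3 replicates; inactive = otherwise.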
# Tests used:
# Test in all cases: growth AUC relative to DMSO control (median of replicates) (fraction); higher = more growth (less inhibition), active = hit call of the paper
# Conditions in all cases: 20 µM; 24 h
# Akkermansia muciniphila = test system: Akkermansia muciniphila
# Procedure, shortened: (§1)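 Starting at OD600 0.05, gut bacterial monocultures in mGAM were grown anaerobically at 37 °C with 20 µM compound (1% DMSO) under pierced gas-permeable seals. OD600 was read every hour for 24 h, and the lowest OD of each curve was set to 0. Area under the growth curve was normalised to the plate median of solvent-only wells, or to row and column medians on the industrial chemical plate, and the median of three biological replicates grown on separate days is given.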
# Bacteroides caccae = test system: Bacteroides caccae
# Procedure, shortened: as §1
# Bacteroides clarus = test system: Bacteroides clarus
# Procedure, shortened: as §1
# Bacteroides dorei = test system: Bacteroides dorei
# Procedure, shortened: as §1
# Bacteroides stercoris = test system: Bacteroides stercoris
# Procedure, shortened: as §1
# [1] = test system: Bacteroides thetaiotaomicron
# Procedure, shortened: as §1
# Bacteroides uniformis = test system: Bacteroides uniformis
# Procedure, shortened: as §1
# [2] = test system: Bifidobacterium longum subsp. longum
# Procedure, shortened: as §1
# Clostridium difficile = test system: Clostridium difficile
# Procedure, shortened: as §1
# Collinsella aerofaciens = test system: Collinsella aerofaciens
# Procedure, shortened: as §1
# Coprococcus comes = test system: Coprococcus comes
# Procedure, shortened: as §1
# Escherichia coli ED1a = test system: Escherichia coli ED1a
# Procedure, shortened: as §1
# Escherichia coli IAI1 = test system: Escherichia coli IAI1
# Procedure, shortened: as §1
# Eubacterium rectale = test system: Eubacterium rectale
# Procedure, shortened: as §1
# [3] = test system: Fusobacterium nucleatum subsp. animalis
# Procedure, shortened: as §1
# Lactobacillus gasseri = test system: Lactobacillus gasseri
# Procedure, shortened: as §1
# Lactobacillus paracasei = test system: Lactobacillus paracasei
# Procedure, shortened: as §1
# Odoribacter splanchnicus = test system: Odoribacter splanchnicus
# Procedure, shortened: as §1
# [4] = test system: Parabacteroides distasonis
# Procedure, shortened: as §1
# Parabacteroides merdae = test system: Parabacteroides merdae
# Procedure, shortened: as §1
SMILES,growth AUC (Akkermansia muciniphila),growth AUC (Bacteroides caccae),growth AUC (Bacteroides clarus),growth AUC (Bacteroides dorei),growth AUC (Bacteroides stercoris),growth AUC [1],growth AUC (Bacteroides uniformis),growth AUC [2],growth AUC (Clostridium difficile),growth AUC (Collinsella aerofaciens),growth AUC (Coprococcus comes),growth AUC (Escherichia coli ED1a),growth AUC (Escherichia coli IAI1),growth AUC (Eubacterium rectale),growth AUC [3],growth AUC (Lactobacillus gasseri),growth AUC (Lactobacillus paracasei),growth AUC (Odoribacter splanchnicus),growth AUC [4],growth AUC (Parabacteroides merdae)
Cc1cc(Cl)ccc1N=CN(C)C.Cl,1.06,0.997,1.01,1.03,0.972,1.01,0.982,1.03,1.04,0.978,1.09,1,0.98,1.01,1.01,1.01,1.03,1,1.02,1.01
Oc1ccc(Cl)cc1,0.989,0.997,0.952,1.01,0.981,0.997,0.987,0.971,0.981,0.988,0.989,0.967,0.951,0.921,0.941,0.968,1,1.01,1.05,0.988
Cc1cc(Cl)ccc1OCC(=O)O.O.[Na],1.25,0.981,1.01,0.921,1.02,1.05,0.993,1.05,1.02,0.98,1,1.01,1,1.15,1.07,0.864,0.994,1.03,0.95,1.04
CCOP(=S)(OCC)Oc1cc(Cl)c(SC)cc1Cl,1.01,0.997,0.979,0.999,1.11,0.992,0.989,0.981,1.05,1.01,1.02,0.999,0.977,0.897,1.03,0.981,0.995,1.12,1.01,0.926
O=C(NC(=O)c1ccccc1Cl)Nc1ccc(OC(F)(F)F)cc1,1.06,0.915,0.964,0.927,0.802,0.962,1.01,0.986,0.946,0.937,0.949,0.97,0.952,1.04,0.728,0.856,0.892,1.04,0.965,0.971
CCc1nn(C)c(C(=O)NCc2ccc(C(C)(C)C)cc2)c1Cl,1.02,0.94,0.929,0.921,0.725 (active),0.694 (active),0.982,0.95,0.972,0.887,0.954,0.974,0.967,1.01,0.984,0.913,1.06,0.956,0.991,0.918
O=C1OCC2C1C1(Cl)C(Cl)=C(Cl)C2(Cl)C1(Cl)Cl (stereo not given),1.09,0.965,0.991,0.987,0.871,1.04,1.01,1.06,0.987,0.926,1.01,0.979,1.01,1.07,0.925,0.927,0.991,1.09,1.07,0.987
CCCCC(C#N)(Cn1cncn1)c1ccc(Cl)cc1 (stereo not given),1.04,1.02,0.952,0.98,0.861,0.984,0.975,1.04,0.985,0.959,1.02,0.966,0.97,1.01,1.02,0.965,0.916,1.04,1.02,0.988
CCOP(=O)(N=C1SCC(C)S1)OCC (stereo not given),0.979,0.995,0.966,1.03,0.983,1.01,1.03,1.03,0.977,1,1.03,1.02,0.951,1.1,1.09,0.985,0.971,1.04,0.977,0.976
CCc1nn(C)c(C(=O)NCc2ccc(Oc3ccc(C)cc3)cc2)c1Cl,0.877,0.935,0.932,0.974,0.633,0.967,0.984,0.81,1.04,0.952,0.959,0.986,0.997,0.96,0.952,1.1,0.942,0.896,0.947,0.975
CC(C)Nc1nc(Cl)nc(NC(C)C)n1,0.954,0.825,0.989,0.965,1.14,0.96,1.02,1.07,0.986,0.961,0.958,1.03,0.978,1.07,1.04,0.983,1.06,0.797,1.02,0.968
CCOP(=O)(OCC)OCC,1.06,0.991,1.03,0.972,1.03,1.02,1.03,0.971,0.989,0.967,1.01,1.01,1.07,1.01,1.07,0.931,0.964,1.05,1.03,1.05
CCc1cccc(CC)c1N(COC)C(=O)CCl,0.942,1,0.991,0.949,1.08,0.957,0.985,1,0.974,0.989,0.976,0.96,0.975,0.993,1.05,0.948,1.01,1.04,0.993,0.978
COCC(=O)N(c1c(C)cccc1C)[C@H](C)C(=O)OC,0.94,1,1.04,1.04,1.06,1,1.02,1.1,1.02,1.04,1.04,1.02,1.05,1.01,1.02,0.957,1,1.03,1.05,1.05
CC(C)OC(=O)Nc1ccccc1,0.984,1.02,1.02,1.07,1.12,1.01,0.98,0.988,1.05,1.02,1.03,0.994,1.01,0.991,1.02,1.13,1.04,0.962,1.01,1
FC(F)C(F)(F)OCC(Cn1cncn1)c1ccc(Cl)cc1Cl (stereo not given),0.949,0.967,0.921,0.924,0.957,0.921,0.957,0.967,0.985,0.93,0.979,0.972,0.966,0.804,1.02,0.912,0.841,0.981,0.951,0.932
